Compounds with a hit are over-represented: about 21% of the library has one in this group of screens.
Pf growth 48h – Primary qHTS for delayed death inhibitors of the malarial parasite plastid, 48 hour incubation; AID 504832, 2011; P. falciparum luciferase growth in erythrocytes, 48 h; Potency, µM (highest dose often 28.7 µM), without a hit: at the top dose activity change, negative = inhibition, most hits filed as inhibitors; 310,000 tested, 5.9% active; note: potency is the fitted concentration of half-maximal effect; % is set by controls: 0 for no effect and ±100 for the full control effect
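Compounds are pin-transferred into medium, infected erythrocytes (2% hematocrit, 0.1% parasitemia final) are added, and plates sit one parasite generation at 37 C in 5% CO2. Detection reagent is then added and luminescence measured.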
Shiga inhibitor – A qHTS for Small Molecule Inhibitors of Shiga Toxin. Vero cells, Shiga toxin protein synthesis inhibition reporter. 290,000 tested, 9.2% active. inhibition, % at 38.7 µM; in the data active = inhibition mostly above about 28%, no sharp cut-off; inactive = mostly below about 43%; note: 0% is about no effect
Pf growth 96h – Primary qHTS for delayed death inhibitors of the malarial parasite plastid, 96 hour incubation | P. falciparum luciferase reporter growth, 96 h | Potency, µM (doses to about 28.7 µM), for the others: top-dose activity change, negative = inhibition, most hits filed as inhibitors | 320,000 tested, 6.9% active; note: potency is the fitted concentration of half-maximal effect; % is set by controls: 0 for no effect and ±100 for the full control effect
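P. falciparum expressing integrated firefly luciferase grown in erythrocytes (2% hematocrit, 0.05% parasitemia final) with compounds for 96 hours at 37 C, 5% CO2. Growth inhibition read as loss of luminescence after adding luciferase detection reagent.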
Cycloheximide cs – Cycloheximide Counterscreen for Small Molecule Inhibitors of Shiga Toxin; cell reporter, cycloheximide protein synthesis inhibition counterscreen; max response, %; 300,000 tested, 12% active; AID 2314, 2010; in the data active = max response mostly above about 13%, no sharp cut-off; inactive = mostly below about 14%; note: read at 38.3 µM for the half of the compounds with a filed dose; 0% is about no effect
Active calls of the source: *; ? = inconclusive; nt = no result shown; [ ] = dose if it differs, or a comment. Unless noted, calls come from the whole dose curve; as a rule, active = well fitted inhibition curve with a large enough effect; inconclusive = small, poorly fitted or top-dose-only effect, or another doubt; inactive = no such curve, though single readings can be large or run the other way.

SMILES | Pf growth 48h | Shiga inhibitor | Pf growth 96h | Cycloheximide cs
CCN1CCN(CC(=O)Nc2cc(C(F)(F)F)ccc2OCCOC)CC1 | 6% | -8 | ? | -1
N#CCN(N=Nc1ccccc1)c1ccccc1 | 10µM* | 71* | 0% | 38*
CCC1=C(OC(=O)N(CC)CC)N2C(=O)OC(=NCCc3c[nH]c4ccccc34)[C@]2(Cc2ccccc2)[C@H]2C1=CC[C@H]1C(=O)N(c3ccccc3)C(=O)[C@H]12 | 13µM* | -9 | ? | -5
CC(C)(c1ccccc1)c1ccc(OCCn2cnc3ccccc3c2=O)cc1 | nt | 8 | -14% | -3
CN(Cc1ccccc1)c1nc(N)c([N+](=O)[O-])c(NCc2ccccc2)n1 | ? | -7 | ? | -3
Cc1ccccc1-c1nc2cc(Cl)ccc2o1 | 94% | 87 | 148% | 38*
COc1ccc(N=Cc2c(O)n(CC3CCCO3)c(=O)[nH]c2=O)cc1 (configuration not stated) | 18% | 28 | 15% | 11*
O=C(Nc1ccc(Oc2cccnc2)cc1)c1ccccc1Cl | 14% | 2 | ? | 27*
CCN(CC)S(=O)(=O)c1cccc(-c2nnc(SCCOc3ccccc3)o2)c1 | nt | 28 | -45% | -2
C=CCn1c(C(C)NC(=O)COC)nc2ccccc21 (configuration not stated) | 5% | -9 | 21% | -2
COc1cccc(NC(=O)CSc2nnc(Cc3cccn3C)n2-c2ccc(F)cc2)c1 | ? | 29* | 4.1µM* | 19*
Clc1ccc(CN2CCCCCCC2)cc1 | 13% | -15 | 13% | -10
COc1ccc(CCC(=O)N2CCCC(Nc3ccccc3)C2)cc1OC (configuration not stated) | ? | 14 | -10% | 4
Cc1ccc(NC(=O)c2cnn(-c3ccccc3)c2C)c(C)c1 | 97% | 23 | 140% | 38*
Cc1cccc(NC(=O)/C(C#N)=C/c2ccc[nH]2)c1C | ? | 21 | 33% | 24*
CCN(C(=O)CN1C(=O)NC(c2ccccc2)(c2ccccc2)C1=O)c1ccccc1 | 13µM* | -3 | ? | -3
O=C(Nc1nnc(-c2cccs2)s1)C1CC1 | 69% | 16 | 18% | 9
COc1ccc(N2CCN(C(=O)c3cccc(Cn4cc(Cl)cn4)c3)CC2)cc1 | -40% | 17 | ? | 8
CN(C)CCOc1nc(-c2ccccc2)nc2c1oc1ccccc12 | 9.3µM* | -8 | 10µM* | 2
O=S(=O)(c1ccc(Cl)cc1)N1CCCC(C(F)(F)F)C1 (configuration not stated) | 3% | 2 | 50% | -3
O=c1c2ccccc2c(-c2ccccc2)nn1-c1cc(Cl)ccc1[N+](=O)[O-] | 8.3µM* | -48 | ? | -2
COc1ccc(CCNC(=O)c2cccc(NC(=O)CC3SC(N4CCCCC4)=NC3=O)c2)cc1OC (configuration not stated) | 12µM* | -5 | ? | -1
CC1Cc2ccccc2N1C(=O)CSc1nnc(-c2ccc(S(=O)(=O)N3CCCC3)cc2)o1 (configuration not stated) | ? | -8 | -4% | -5
COc1ccc(Cl)cc1NC(=O)c1cccc(-n2cnnn2)c1 | 10% | nt | 17% | nt
CC(=O)c1cccc(-n2nnnc2SCC(=O)Nc2cc(C)on2)c1 | -5% | -10 | 56% | -4
SMILES | Pf growth 48h | Shiga inhibitor | Pf growth 96h | Cycloheximide cs
O=C(CCN1C(=O)c2ccccc2S1(=O)=O)NCc1ccccc1 | -26% | nt | 35% | nt
Cc1cc(C)nc(NC(=O)CSc2nc3cc(Cl)ccc3s2)n1 | 35% | 19 | nt | 13
CC(C)(C)NC(=O)NC(=O)CN1CCN(c2ncc(C(F)(F)F)cc2Cl)CC1 | nt | 19 | -5% | 7
COC(=O)c1c(NC(=O)CSc2nc3ccccc3c(=O)n2-c2ccccc2)sc(C)c1C | ? | -4 | 9.3µM* | -5
CCOC(=O)C1(C(C)(C)CC)CC(CSc2nc3ccccc3[nH]2)OC1=O (configuration not stated) | 8.3µM* | 2 | -22% | -2
CCOc1cc(C(=O)NC(=S)Nc2cccnc2)cc(OCC)c1OCC | 6% | -10 | -5% | -3
CCCC(=O)Nc1ccc2c(c1)nc(CN1CCCCC1)n2C | 5% | 22 | 1% | -1
Cc1ccccc1NC(=O)CN(C)S(=O)(=O)c1ccc2c(c1)n(C)c(=O)c(=O)n2C | ? | -3 | 10µM* | -2
Cn1c(CN2CCCC2)nc2cc(NC(=O)c3ccco3)ccc21 | 73% | 57 | nt | 33*
C#CCOCCOCCOCCNc1nc(N2CCOCC2)nc(N2CCN(C(=O)[C@H](Cc3ccc(O)cc3)n3cc([C@@H](N)CC(C)C)nn3)CC2)n1 | 5.2µM* | -17 | 12µM* | -2
CC1CCCCC1NC(=O)NC(=O)CCl (configuration not stated) | 8.3µM* | -1 | ? | 0
Cc1cc(C(=O)Nc2cccc3cccnc23)ccc1[N+](=O)[O-] | 72% | 10 | 10% | 13
C/C(=N\NC(N)=S)C1(C)CCCCC1 | ? | -8 | ? | -3
CCOc1ccc(OCC(=O)Nc2ccc(OC)cc2[N+](=O)[O-])cc1 | 26% | -3 | -6% | 2
O=C(/C=C/c1ccc(Cl)cc1)NC(=S)Nc1ccc(N2CCOCC2)c(Cl)c1 | 0% | 61 | 10µM* | 0
Cc1ccc(C)c(NC(=S)NNC(=O)c2csc(C(C)C)c2)c1 | 27% | 28 | -6% | 18*
Cc1ccc(-c2nsc3c(N4CCN(C(=O)c5ccco5)CC4)ncnc23)cc1 | 20% | 71* | -6% | 30*
C=CCN1C(=O)SC(Cc2cccc(OC)c2O)C1=O (configuration not stated) | 31% | 12 | 52%[5.75 µM] | 5
CCCN1C/C(=C/c2ccc3c(c2)OCO3)C(=O)/C(=C/c2ccc3c(c2)OCO3)C1 | 0% | 6 | 1.9µM* | 7
CCOC(=O)c1sc(NC(=O)CSc2n[nH]c(-c3ccncc3)n2)c(C#N)c1C | 15% | 25 | nt | 4
Cc1ccc(Oc2ccc(NC(=O)Cn3ccsc3=N)cc2)cc1 | 10µM* | -12 | nt | -3
CCCc1cc(C(=O)Nc2cc(C)ccc2O)no1 | -25% | 49* | 16% | 18*
COc1ccc(CN2CCC(C(=O)Nc3ccc(Oc4cccnc4)cc3)CC2)cc1 | 12µM* | 16 | -10% | -3
COc1ccc(S(=O)(=O)N(C)CC(=O)N2CCCCC2)cc1Cl | 8% | -10 | ? | -2
CCC(C)(C)NC(=O)C(c1cccn1C)N(C(=O)Cn1nnc2ccccc21)c1ccc(OC)cc1OC (configuration not stated) | 8.3µM* | 13 | 6% | 5
FC(F)(F)C(Oc1nc(NC2CCCCC2)nc(N2CCOCC2)n1)C(F)(F)F | 12µM* | 1 | ? | -1
Cc1ccc(S(=O)(=O)NCCC(=O)N2CCC(C)CC2)cc1 | 1% | nt | -9% | nt
CCNc1nc(NCC)nc(OCCOC(C)=O)n1 | -6% | 14 | 4.1µM* | 1
Cc1cccc2sc(NS(=O)(=O)c3ccccc3)nc12 | 6% | 13 | 2% | -2
COC(=O)c1sccc1NC(=O)c1cc(-c2cc(C)ccc2C)nc2ccccc12 | ? | -7 | ? | 1

High-throughput results: PubChem, National Center for Advancing Translational Sciences (NCATS)
